# According to PubChem BioAssay:
# Activity calls are given as the source filed them. Rule as the data show it: active = nuclear beta-catenin stimulation mostly above about 4.2% (no sharp cut-off); inactive = mostly below about 10%.
# Assay: stimulators of nuclear beta-catenin in C2C12, primary screen, imaging, WNT3A-conditioned medium, mouse C2C12, NPC library (AID 1117326); also: reference of the scale not given here
# Conditions: stronger effect = higher value
SMILES,nuclear beta-catenin stimulation (at 10 µM),"nuclear beta-catenin stimulation (stimulation, at 2 µM)"
CCCCOc1ccc(C(=O)CCN2CCCCC2)cc1,1.2% (inactive),-0.2%
Cc1ccccc1OCC(O)CO (stereo not given),0.8% (inactive),2.4%
CC(=O)OCC(=O)[C@H]1CC[C@H]2[C@@H]3CCC4=CC(=O)CC[C@]4(C)[C@H]3CC[C@]12C,-1.4% (inactive),-0.5%
Cc1c[nH]c2ccccc12,2% (inactive),0.3%
COc1ccc(CCN2CCC(Nc3nc4ccccc4n3Cc3ccc(F)cc3)CC2)cc1,-1.3% (inactive),3.9%
Cc1cc(NC(=O)C2=C(O)c3ccccc3S(=O)(=O)N2C)no1,4% (inactive),1.7%
Cc1cc(C2CCCCC2)n(O)c(=O)c1,64.4% (active),14.3%
Nc1c(Br)cc(Br)cc1CNC1CCC(O)CC1 (stereo not given),1.6% (inactive),0.3%
c1ccc(CN(CC2=NCCN2)c2ccccc2)cc1,3.4% (inactive),2.4%
COC(=O)Nc1nc2ccc(Sc3ccccc3)cc2[nH]1,56.8% (active),33.5%
CCN(CC)CCNC(=O)COc1ccc(OC)cc1,0.5% (inactive),1.9%
C[C@@H]1CC[C@@]2(OC1)O[C@H]1C[C@H]3[C@@H]4CC[C@H]5C[C@@H](O)CC[C@]5(C)[C@H]4CC(=O)[C@]3(C)[C@H]1[C@@H]2C,6.5% (inactive),4.8%
CCN(CC)CCOC(=O)C(c1ccccc1)c1ccccc1,0.8% (inactive),-1.4%
CN1CCC[C@@H]1CCO[C@](C)(c1ccccc1)c1ccc(Cl)cc1,7.8% (inactive),2.3%
Cc1ccc(S(=O)(=O)NC(=O)NN2CC3CCCC3C2)cc1 (stereo not given),0.7% (inactive),1.2%
Cc1nc2n(c(=O)c1CCN1CCC(c3noc4cc(F)ccc34)CC1)CCC[C@H]2O,0% (inactive),-0.1%
CC1(C)O[C@H]2CC(=O)OC[C@]23[C@H]2CC[C@@]4(C)[C@H](c5ccoc5)OC(=O)[C@H]5O[C@]54[C@]2(C)C(=O)C[C@@H]13,-0.3% (inactive),0.6%
CCN(CCCCOC(=O)c1ccc(OC)c(OC)c1)C(C)Cc1ccc(OC)cc1 (stereo not given),0.6% (inactive),0.5%
CC(C)(Sc1cc(C(C)(C)C)c(O)c(C(C)(C)C)c1)Sc1cc(C(C)(C)C)c(O)c(C(C)(C)C)c1,4.3% (inactive),6%
NC(=NCCCCCCN=C(N)/N=C(\N)Nc1ccc(Cl)cc1)/N=C(\N)Nc1ccc(Cl)cc1,-2.3% (active),45.4%

SMILES,nuclear beta-catenin stimulation (at 10 µM),"nuclear beta-catenin stimulation (stimulation, at 2 µM)"
Cc1cccc(C(=O)O)c1O,0% (inactive),0.4%
CN1CCOC(c2ccccc2)c2ccccc2C1 (stereo not given),-0.7% (inactive),-1.3%
COc1ccc2c(c1)c(CC(=O)OCC(=O)O)c(C)n2C(=O)c1ccc(Cl)cc1,1.8% (inactive),0.4%
Cc1nc(N)nc(N)c1-c1ccc(Cl)c(Cl)c1,42.9% (active),55.1%
CN(C)C(=O)Nc1ccc(Cl)c(Cl)c1,3.6% (inactive),0.5%
NC(=O)N/N=C/c1ccc([N+](=O)[O-])o1,7.6% (inactive),2%
O=C(O)/C=C(\CC(=O)O)C(=O)O,-0.9% (inactive),-0.6%
CN1[C@@H]2CC[C@H]1CC(OC(=O)C(O)c1ccccc1)C2 (stereo not given in full),-0.1% (inactive),-2.6%
CO[C@H]1C=CO[C@@]2(C)Oc3c(C)c(O)c4c(O)c(c(/C=N/N5CCN(C)CC5)c(O)c4c3C2=O)NC(=O)/C(C)=C\C=C[C@H](C)[C@H](O)[C@@H](C)[C@@H](O)[C@@H](C)[C@H](OC(C)=O)[C@@H]1C,0.6% (inactive),1.2%
CCN(CCCc1ccccc1)CCCc1ccccc1,1% (inactive),4.5%
CCN(CC)C(=O)N1CCN(C)CC1,-0.1% (inactive),0.2%
Cc1ccc2c(Cl)cc(Cl)c(O)c2n1,0.6% (inactive),-1%
CCOc1ccc2nc3cc(N)ccc3c(N)c2c1,9.5% (inactive),0.7%
CC/C(=C(/CC)c1ccc(O)cc1)c1ccc(O)cc1,21.1% (inactive),-0.2%
CC(=O)O[C@]1(C(C)=O)CC[C@H]2[C@@H]3C=C(Cl)C4=CC(=O)CC[C@]4(C)[C@H]3CC[C@@]21C,1.1% (inactive),-0.3%
NC(CS)C(=O)O (stereo not given),-0.1% (inactive),0.4%
C1CCC(C(CC2CCCCN2)C2CCCCC2)CC1 (stereo not given),22.1% (inactive),1.1%
CC1=C(C)C(=O)C(C(CCCCCC(=O)O)c2ccccc2)=C(C)C1=O (stereo not given),0% (inactive),-1%
CCCCCCCCCCCCCCCCCCOCC(O)CO (stereo not given),3.8% (inactive),2.8%
CN1CCN(C(c2ccccc2)c2ccccc2)CC1,-2.3% (inactive),-0.3%
